High-throughput results: PubChem BioAssay, National Center for Advancing Translational Sciences (NCATS)
A selection: hits, their analogues and other compounds. The true share with any hit is near 6.5%.
HepG2 viability – kills HepG2 cells in TGF-b inhibitor counter-screen; 0.76% of 410,000 active; HepG2 CAGA-GFP viability, ATP luminescence, 18 h; Potency, µM (titrated, usually from 46.1 µM), hits mostly cytotoxic; AID 588856
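CellTiter-Glo luminescence gave cytotoxicity after 18 hours at 37 degrees C. The cells were HepG2 CAGA-GFP in 1% FBS DMEM, stimulated with 500 pg/mL TGF-beta after compound addition. %Activity was normalised to no-cell wells (complete cell-killing) and DMSO (no toxicity), and curves were fitted and classified.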
Giardia killer – kills Giardia lamblia; 0.15% of 340,000 active; activity change, % at 7.66 µM, hits read low; Giardia lamblia trophozoite viability; in the data active = activity change below about -80%; inconclusive = between about -30% and that limit;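 note: parasites exposed to compound for two days anaerobically before the ATP read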
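ATP-content bioluminescence gauges trophozoite survival. Cells (100/well) receive compound and incubate anaerobically for 48 hrs at 37 deg C; detection reagent follows for 15-30 min at room temperature.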
IL1B secr inh – inflammasome signaling inhibition, IL-1 beta readout; THP-1 LPS/ATP IL-1B secretion, AlphaLISA, 16 h; active compounds read low; AID 743279; activity change, % at 57.5 µM; 4.7% of 360,000 active; in the data active = activity change below about -50%; inconclusive = mostly about -30% to -49%
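Secreted IL-1B measured by AlphaLISA bead assay after 16 h compound exposure of THP-1 cells; compounds (final up to 57.5 uM) added 1 h before LPS (250 ng/mL) and ATP (1.25 mM) stimulation; lower signal means less secretion.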
HT1080NT lethal – kills 2HG-producing HT-1080-NT fibrosarcoma cells; Potency, µM (highest dose often 46.1 µM), actives largely listed as cytotoxic; HT-1080-NT fibrosarcoma viability, CellTiter-Glo ATP luminescence, 48 h; 1.6% of 360,000 active;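 note: NT is the 2HG producing partner of a matched IDH1 knockdown line; nearly all actives have a fitted effect of over 55% in size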
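HT-1080-NT; 750 cells/well; 5% FBS RPMI; 48 h compound, 37 degrees C; CellTiter-Glo luminescence; curve fitting and curve-class assignment.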
HT1080 IDH1KD tx – toxicity to HT-1080 IDH1 knockdown cells (counter line); HT-1080 IDH1 knockdown viability, ATP luminescence, 48 h; Potency, µM (top dose mostly 46.1 µM), most hits filed as cytotoxic; 2% of 360,000 active; AID 686971
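CellTiter-Glo luminescence after 48 h compound exposure at 37 degrees C of IDH1-knockdown HT-1080 cells in 5% FBS RPMI. %Activity scaled between DMSO wells and cell-free media wells, with curves fitted and assigned curve classes.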
TGFb inhibitor – blocks TGF-b signaling. HepG2 CAGA-GFP TGF-b/SMAD3 reporter, GFP fluorescence, 18 h; TGF-beta stimulated, 500 pg/mL final. Potency, µM (top dose mostly 46.1 µM), usual class: inhibitors. AID 588855. 1.2% of 410,000 active; note: nearly all actives have a fitted effect of over 65% in size
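Smad-responsive CAGA-GFP expression was quantified in HEPG2 cells exposed to compounds and 500 pg/mL final TGF-beta for 18 h at 37 degrees C; unstimulated wells defined full inhibition.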
A number is an active result; . = inactive; ? = inconclusive; / = not tested or not shown. Unless noted, calls come from the whole dose curve; as a rule, active = well fitted curve in the direction sought with a large enough effect; inconclusive = small, poorly fitted or top-dose-only effect, or another doubt; inactive = no such curve, though single readings can be large; an effect the other way counts as inactive or inconclusive.

SMILES | HepG2 viability | Giardia killer | IL1B secr inh | HT1080NT lethal | HT1080 IDH1KD tx | TGFb inhibitor
COc1ccc(OC)c(Nc2ncnc3c2cnn3-c2cccc(C)c2)c1 | . | . | . | 7.08µM | 7.08µM | .
CCOc1ncccc1C(=O)NCCc1c[nH]c2ccccc12 | . | . | . | . | . | .
c1cc2c3c(cccc3c1)C(N1CCOCC1)=N2 | . | . | / | . | . | .
Nn1cnnc1N/N=C/c1cccc(Cl)c1Cl | . | . | . | ? | 18.4µM | ?
CN(c1ccccc1)c1ccc(/C=C(\C#N)c2nnc3n2CCCCC3)cc1[N+](=O)[O-] | . | . | -106 | . | ? | .
COc1ccc(S(=O)(=O)N2CCOCC2)cc1NC(=O)COc1ccc(C)cc1 | . | . | -51 | . | . | .
Clc1ccccc1Nc1nc(NCC2CC2)nc2ccsc12 | . | / | . | ? | . | .
O=C(NCC1CCCN(C(=O)c2cscn2)C1)c1ccc(-c2ccccc2)cc1 (stereo not drawn) | . | . | ? | . | . | .
NC1(C(=O)O)CSSC1 | . | . | -77.2 | ? | ? | ?
COCCCNC(=O)c1ccc(Cn2c(=O)c3ccccc3n(Cc3ccc(Cl)cc3)c2=O)cc1 | . | / | / | / | / | .
Cc1cc(C)cc(NC(=O)C(NCCN2CCOCC2)c2ccccc2)c1 (stereo not drawn) | . | . | . | . | . | ?
CC(C)OCc1cc(CN2CCN(c3cccc(C(F)(F)F)c3)CC2)c(O)c2ncccc12 | . | / | / | / | / | 1.58µM
O=C(Nc1ccc2c(c1)OCO2)c1cc(C2CCCN(C(=O)CCCc3ccccc3)C2)on1 (stereo not drawn) | . | / | . | 16µM | ? | .
COc1ccc(NC(=O)Nc2ccc3c(c2)CC(=O)N([C@H](C)CO)C[C@@H](C)[C@H](CN(C)C(=O)Nc2ccccc2)O3)cc1 | . | . | . | . | . | .
Cc1cc(C)cc(NC(=S)N(CCN2CCCCC2)Cc2ccco2)c1 | . | . | . | . | . | .
C[C@H](CO)N1C[C@H](C)[C@@H](CN(C)S(=O)(=O)c2ccccc2)Oc2c(NC(=O)C3CC3)cccc2C1=O | . | . | . | . | . | .
C#CCN1C=C(C(=O)OCC)C(C)N(Cc2ccccc2I)S1(=O)=O (stereo not drawn) | . | . | . | ? | 21µM | ?
CCCCCCN1C[C@@H](O)[C@H](n2cc(C3CC3)nn2)C[C@@H]1c1ccc(Cl)cc1 | 16µM | / | . | . | ? | ?
CCOC(=O)C(C)N1C(=O)S/C(=C\c2ccc(-c3ccccc3C(=O)O)o2)C1=O (stereo not drawn) | . | . | . | . | . | .
NC(=O)C(C(=O)/C=C/c1ccc(Cl)cc1)=C1SCCS1 | . | . | -99.2 | . | ? | ?
O=C(NNC(=O)c1ccncc1)Nc1ccc(Br)cc1 | . | . | . | . | . | .
N#CCSc1nnc(N)s1 | . | . | . | . | . | .
CCC/C(=C1/c2ccccc2C(=O)N1c1ccccc1)c1ccc2[nH]ccc2c1 | . | ? | . | ? | ? | 11µM
CCCCc1c(-c2ccccc2OC)ncn1Cc1ccc(Cl)cc1 | / | / | ? | ? | 18.4µM | /
COc1ccc(-c2ccc(C(=O)Nc3cccc(F)c3)c3occc23)c(C)c1 | . | / | ? | ? | ? | .
SMILES | HepG2 viability | Giardia killer | IL1B secr inh | HT1080NT lethal | HT1080 IDH1KD tx | TGFb inhibitor
CCc1nc2c(OCCC3CCCCC3)cccn2c1N(C)C(=O)c1ccncc1 | . | / | . | . | . | .
O=C(CSc1nnc(-c2ccc(O)cc2)n1Cc1ccccc1)NNC(=O)c1ccc(Br)cc1 | . | . | -65.5 | . | . | .
COc1ccc(NC(=O)CSc2nc(-c3cccs3)cc(C(F)(F)F)n2)cc1Cl | . | / | / | / | / | .
CC(=O)c1ccc(OCc2nnn(CC(=O)O)c2-c2ccccc2)cc1 | . | / | -69 | . | . | .
N/C(=N\OC(=O)CSc1ccccc1)c1cccc([N+](=O)[O-])c1 | . | . | . | . | . | .
CC1(C)CC(=O)C2=C(C1)OC(N)=C(C#N)C2c1cn(-c2ccccc2)nc1-c1ccccc1 (stereo not drawn) | . | . | -54 | 15µM | ? | ?
COc1ccc(S(=O)(=O)N2CCOCC2)cc1NC(=O)COC(=O)CCOc1ccc(C)cc1 | . | . | . | . | . | .
